DT40 TDP1 CPT: qHTS for Inhibitors of human tyrosyl-DNA phosphodiesterase 1 (TDP1): qHTS in cells in presence of CPT; chicken DT40 Tdp1-/-;hTDP1 cells + 20 nM CPT, ATP luminescence, 48 h; Potency, µM (highest dose often 46.2 µM), inactives show at the highest dose activity change, negative = growth inhibition, usual class: inhibitors; actives 12% (n = 420,000); note: potency is the fitted concentration of half-maximal effect; nearly all actives have a fitted effect of over 55% in size
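Chicken DT40 Tdp1-/- cells complemented with human TDP1, 400 cells/well, exposed to compounds plus 20 nM camptothecin for at least 48 h at 37 C; viability read as ATP content by CellTiter-Glo luminescence.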
TDP1 cell noCPT: qHTS for Inhibitors of human tyrosyl-DNA phosphodiesterase 1 (TDP1): qHTS in cells in absence of CPT; DT40 Tdp1-/- hTDP1 cells, no CPT, ATP luminescence, 48 h; Potency, µM (series often up to 46.2 µM), inactives show at the highest dose activity change, negative = growth inhibition, usual class: inhibitors; actives 15% (n = 420,000); AID 686978, 2013; note: potency is the fitted concentration of half-maximal effect; nearly all actives have a fitted effect of over 55% in size
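Stably hTDP1-transfected Tdp1-null chicken DT40 cells were treated with library compounds minus camptothecin and grown for at least 48 hr at 37 °C, after which cellular ATP was quantified by luminescence.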
HT1080-NT tox: qHTS for induction of synthetic lethality in tumor cells producing 2HG: qHTS for the HT-1080-NT fibrosarcoma cell line | HT-1080-NT fibrosarcoma viability, CellTiter-Glo ATP luminescence, 48 h | Potency, µM (series often up to 46.1 µM), for the others: at the top dose activity, negative = less viability, hits mostly cytotoxic | actives 1.6% (n = 360,000) | AID 686970, 2013;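 note: NT is the 2HG producing partner of a matched IDH1 knockdown line; potency is the fitted concentration of half-maximal effect; 0% = DMSO-treated cells and -100% = media-only wells without cells; nearly all actives have a fitted effect of over 55% in size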
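HT-1080-NT fibrosarcoma cells (2HG-overproducing), 750 cells/well in RPMI with 5% FBS, dosed after 2 h and incubated 48 h at 37C. CellTiter-Glo luminescence normalized to DMSO and no-cell wells; concentration-response curves fitted and classed.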
IL1B secr inh: qHTS for Inhibitors of Inflammasome Signaling: IL-1-beta AlphaLISA Primary Screen; AID 743279, 2014; activity change, % at 57.5 µM; THP-1 LPS/ATP IL-1B secretion, AlphaLISA, 16 h; stronger effect = lower value; actives 4.7% (n = 360,000); in the data active = activity change below about -50%; inconclusive = mostly about -30% to -49%
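Secreted IL-1B measured by AlphaLISA bead assay after 16 h compound exposure of THP-1 cells; compounds (final up to 57.5 uM) added 1 h before LPS (250 ng/mL) and ATP (1.25 mM) stimulation; lower signal means less secretion.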
HT1080 IDH1KD tx: qHTS for induction of synthetic lethality in tumor cells producing 2HG: qHTS for the HT-1080-IDH1KD cell line; AID 686971, 2013; Potency, µM (top dose mostly 46.1 µM), without a hit: top-dose activity, negative = toxicity, usual class: cytotoxic; HT-1080 IDH1 knockdown viability, ATP luminescence, 48 h; actives 2% (n = 360,000);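 note: potency is the fitted concentration of half-maximal effect; 0% = DMSO wells and -100% = cell-free medium wells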
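Assay cells: HT-1080 with IDH1 knockdown, 750 per well, RPMI/5% FBS. Exposure: 48 h at 37 °C following 2 h pre-incubation. Read: CellTiter-Glo luminescence; fitted concentration-response, curve class assigned.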
* marks the source's active call; other numbers are inactive results; i = inactive; ? = inconclusive; nt = not tested or not shown. Rows were chosen to be rich in hits. Some 19% of all compounds tested hit in one or more screens of this group. Unless noted, calls come from the whole dose curve; as a rule, active = well fitted curve in the direction sought with a large enough effect; inconclusive = small, poorly fitted or top-dose-only effect, or another doubt; inactive = no such curve, though single readings can be large; an effect the other way counts as inactive or inconclusive. Unless noted, % is set by controls: 0 for no effect and ±100 for the full control effect.

SMILES	DT40 TDP1 CPT	TDP1 cell noCPT	HT1080-NT tox	IL1B secr inh	HT1080 IDH1KD tx
COc1ccc(NC2=NC(=S)N(c3ccccc3C)C23CCCCC3)cc1	23.1µM*	25.9µM*	13.4%	-15.1	6.3%
CCOc1ccc(CNC(=O)CN2C(=O)C(c3ccccc3)Oc3cccnc32)cc1 (configuration not stated)	-24.5%	-12.3%	14.9%	3.3	17.3%
Cc1c(NC(=O)Nc2cc(F)c(F)cc2Cl)c(=O)n(-c2ccccc2)n1C	-9.1%	-5.9%	-2.4%	-5.8	0.0%
COc1ccc(/C=N\NC(=O)c2cc(O)c(O)c(O)c2)cc1CN1CCN(c2ccc(F)cc2)CC1	?	?	-16.0%	20.9	-17.7%
COc1ccc(F)cc1C(=O)C1CCCN(Cc2cccn2-c2cccnc2)C1 (configuration not stated)	?	20.6µM*	-6.7%	11.8	7.5%
CCc1ccc(S(=O)(=O)c2nnn3c2nc(N2CCC(C(N)=O)CC2)c2cc(Cl)ccc23)cc1	?	23.1µM*	nt	nt	nt
COc1ccc(/[N+]([O-])=C/c2ccco2)cc1	14.6µM*	16.4µM*	8.1%	-3.2	7.4%
CCCNC(=O)NC(=O)CSc1nncs1	-0.9%	-4.4%	19.1%	-11.5	16.3%
O=C(Cc1ccc(-n2c(=O)c3sccc3n(CC(=O)Nc3ccccc3F)c2=O)cc1)NCc1ccco1	5.7%	1.9%	-4.8%	12.9	-1.0%
CCN(CC)C(=O)Cn1c(=O)cc(C)c2c(C)nn(-c3ccc(C)cc3)c21	8.9%	5.1%	nt	nt	nt
Cc1cc(C)cc(C(=O)Nc2ccc(NC(=O)c3cccs3)cc2)c1	?	?	?	4.0	?
CC(c1ccccc1)n1c(SCC(=O)N2CC(=O)Nc3ccccc32)nc2ccccc2c1=O (configuration not stated)	25.9µM*	20.6µM*	-13.7%	-2.9	-14.0%
COC(CNC(=O)c1ccc2c3c(onc13)-c1ccccc1C2=O)OC	2.91µM*	3.26µM*	23.1µM*	-96.8*	?
CN(CC(=O)Nc1cc(S(=O)(=O)N2CCCC2)ccc1Cl)Cc1ccc2c(c1)OCO2	-96.6%	?	-20.0%	?	-14.8%
C=CC[C@H](CC(=O)N[C@H](CO)Cc1ccccc1)C(=O)N[C@@H](COC(=O)[C@@H](CC=C)CC(=O)OC(C)(C)C)Cc1c[nH]c2ccccc12	?	?	-20.1%	-13.4	?
COc1ccccc1CNc1nc(NCc2ccc3occc3c2)c2sccc2n1	20.6µM*	20.6µM*	16.4µM*	-99.8*	?
COc1ccc(C(=O)n2nc(-c3cccnc3)nc2NCc2ccccc2)cc1OC	-23.7%	?	nt	nt	nt
Cc1ccccc1-c1nc(P(=O)(c2ccccc2)c2ccccc2)c(N2CCOCC2)o1	?	?	-6.4%	-66.6*	-4.7%
COc1cc(C=NO)nc(-c2ccccn2)c1	1.3µM*	1.16µM*	-12.4%	61.2	?
COc1cc(/C=N/NC(=O)c2cc(-c3ccccc3OC(C)C)nc3ccccc23)ccc1O	?	1.84µM*	-20.2%	3.2	?
COc1cccc2sc(N(CCN(C)C)C(=O)/C=C/c3cccs3)nc12	?	20.6µM*	-15.5%	-6.4	?
Cc1ccccc1NC(=O)CNC(=O)N1CC(=O)Nc2ccccc21	2.6%	4.9%	-1.4%	19.6	6.0%
CC(=O)c1cccc(NC(=O)c2ccc(N(Cc3ccc(C)cc3)S(C)(=O)=O)cc2)c1	15.8µM*	?	?	-29.6	?
Cc1ccc(C(=O)CN(CCC(=O)O)S(=O)(=O)c2ccc([N+](=O)[O-])cc2)cc1	-2.2%	1.0%	10.0%	42.4	9.7%
O=C(O)C(CC1CCCCC1)N1CCS(=O)(=O)CC1 (configuration not stated)	-3.1%	-10.6%	0.3%	30.8	11.6%
SMILES	DT40 TDP1 CPT	TDP1 cell noCPT	HT1080-NT tox	IL1B secr inh	HT1080 IDH1KD tx
COc1ccc(-n2c(=O)c(-c3ccc(Cl)cc3)nc3cncnc32)cc1	7.2%	-4.4%	nt	nt	nt
Oc1ccc(N=Nc2ccc(Br)cc2)c(O)c1	25.9µM*	23.1µM*	?	71.8	?
CC[N+]1(CC(=O)c2ccc(Cl)cc2)CCCCC1	7.7%	-0.5%	nt	nt	nt
COc1ccc2c(CNCc3ccco3)c(C(=O)O)n(Cc3cccc(F)c3)c2c1	-3.4%	?	nt	nt	nt
CC(=O)NC(=S)Nc1cccc([N+](=O)[O-])c1	14.3%	-21.0%	10.3%	-29.5	8.0%
O=C(c1ccc2c(c1)N(Cc1cccc(Cl)c1)C(=O)c1ccccc1S2(=O)=O)N1CCCC1	23.1µM*	20.6µM*	nt	nt	nt
Cc1ccccc1NC(=S)N=Nc1c(O)n(C)c2ccc(S(=O)(=O)N3CCOCC3)cc12	8.2µM*	7.31µM*	?	-12.6	20.6µM*
O=C1C2CCCCN2C(=O)N1CCCCN1CCN(c2cccc(Cl)c2)CC1 (configuration not stated)	-25.6%	?	6.1%	3.2	-7.6%
COc1cc(C2NC(=S)NC(c3ccccc3)=C2C(C)=O)cc(Cl)c1OCC(=O)O (configuration not stated)	-11.3%	-7.1%	11.1%	5.0	-1.9%
Cc1ccccc1-n1c(SCC(=O)N2CCN(c3ccccc3)CC2)nnc1-c1ccncc1	16.4µM*	20.6µM*	8.3%	4.2	1.6%
CCC(CC)C(=O)Nc1ccc2nc(SCC(=O)N3c4ccccc4CC3C)sc2c1 (configuration not stated)	11.6µM*	16.4µM*	nt	nt	nt
CC(CNC(=O)C1CCN(Cc2cc3ccccc3n2Cc2ccccc2)CC1)c1ccccc1 (configuration not stated)	23.1µM*	16.4µM*	nt	nt	nt
COc1ccccc1C(=O)Nc1ccc(C(=O)c2ccccc2)cc1	-5.6%	?	4.6%	-29.5	-12.5%
COC(=O)c1ccc(Cn2nnc3c(=O)[nH]c(C4CCCN(S(=O)(=O)c5ccc(C)cc5)C4)nc32)cc1 (configuration not stated)	-19.9%	?	-2.5%	-0.7	6.4%
CC1(C)OC(=O)C(=CNc2cccc(O)c2)C(=O)O1	0.5%	5.6%	-11.9%	-7.5	6.2%
C=CC[C@@H](CC(=O)NCCO)C(=O)N[C@@H](COC(=O)[C@@H](CC=C)CC(=O)OC(C)(C)C)Cc1ccccc1	?	-27.1%	12.3%	-6.4	1.1%
CC1(C)S[C@@H]2[C@H](NC(=O)[C@H](N)c3ccccc3)C(=O)N2[C@H]1C(=O)OCOC(=O)[C@@H]1N2C(=O)C[C@H]2S(=O)(=O)C1(C)C	6.9%	1.5%	nt	nt	nt
CN(C(=S)Nc1ccc(SC(F)F)cc1)c1ccc(O)cc1	?	?	-9.6%	-53.6*	-8.7%
COc1ccc(Nc2ncnc3c2cnn3-c2ccc(C)cc2)cc1Cl	?	23.1µM*	nt	nt	nt
O=C(NCc1ccccc1)c1cccc(NC(=O)c2ccco2)c1	-3.6%	-4.0%	?	3.3	4.11µM*
